Cycloheximide cs = counter-screen for Shiga toxin inhibitors: cycloheximide protein synthesis inhibition | cell reporter, cycloheximide protein synthesis inhibition counterscreen | max response, % | 300,000 tested, 12% active; in the data active = max response mostly above about 13%, no sharp cut-off; inactive = mostly below about 14%; also: read at 38.3 µM for the half of the compounds with a filed dose; 0% is about no effect
Pf growth 48h = P. falciparum growth inhibition at 48 hours (one generation); P. falciparum luciferase growth in erythrocytes, 48 h; Potency, µM (titrated, usually from 28.7 µM), for inactives: top-dose activity change, negative = inhibition, hits mostly inhibitors; AID 504832; 310,000 tested, 5.9% active; also: potency is read from the fitted curve at half-maximal effect; % is scaled to controls: 0 for no effect and ±100 for the full control effect
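Cell-based growth assay: transgenic P. falciparum expressing firefly luciferase, cultured in red cells within RPMI 1640 containing 0.5% w/v Albumax, 24 mM bicarbonate and gentamycin. A drop in luciferase activity indicates inhibition.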
LmPK inhibitor = inhibitors of Leishmania mexicana pyruvate kinase; Potency, µM (highest dose often 57.5 µM), without a hit: at the highest dose activity change, negative = inhibition, usual class: inhibitors; AID 1721; purified LmPK, Kinase-Glo ATP luminescence, 1 h; 290,000 tested, 0.37% active; Q27686; also: potency is read from the fitted curve at half-maximal effect; % is scaled to controls: 0 for no effect and ±100 for the full control effect
Target sequence (Q27686 whole entry, looked up): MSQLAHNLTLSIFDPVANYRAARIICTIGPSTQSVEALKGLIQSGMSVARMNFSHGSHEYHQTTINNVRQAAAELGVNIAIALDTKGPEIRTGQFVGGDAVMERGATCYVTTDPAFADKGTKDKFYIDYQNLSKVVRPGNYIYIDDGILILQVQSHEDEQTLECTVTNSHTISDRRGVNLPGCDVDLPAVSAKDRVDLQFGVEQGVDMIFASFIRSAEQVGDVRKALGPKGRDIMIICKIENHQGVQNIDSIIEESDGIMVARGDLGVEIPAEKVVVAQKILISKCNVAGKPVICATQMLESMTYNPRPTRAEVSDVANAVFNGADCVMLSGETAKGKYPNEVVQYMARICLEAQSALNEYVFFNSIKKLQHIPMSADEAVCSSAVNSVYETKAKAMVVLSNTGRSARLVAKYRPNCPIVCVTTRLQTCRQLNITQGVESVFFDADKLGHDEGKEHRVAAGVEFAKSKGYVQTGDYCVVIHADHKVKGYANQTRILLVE
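ATP generated from ADP (0.1 mM) and PEP (0.5 mM) by 0.1 nM LmPK over 1 h at room temperature (pH 7.2 imidazole buffer) was detected by coupled luciferase luminescence. Values were normalized to uninhibited and no-enzyme wells.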
Pf growth 96h = P. falciparum growth inhibition at 96 hour, primary screen for plastid delayed-death inhibitors; Potency, µM (top dose mostly 28.7 µM), for the others: top-dose activity change, negative = inhibition, usual class: inhibitors; 320,000 tested, 6.9% active; P. falciparum luciferase reporter growth, 96 h; also: potency is read from the fitted curve at half-maximal effect; % is scaled to controls: 0 for no effect and ±100 for the full control effect
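Erythrocytes infected with luciferase-expressing P. falciparum were dispensed at 2% hematocrit and 0.05% parasitemia (final), then incubated with compounds 96 hours at 37 C in 5% CO2. Luminescence after detection reagent addition reported growth.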
Shiga inhibitor = blocks Shiga toxin action in Vero cells | Vero cells, Shiga toxin protein synthesis inhibition reporter | inhibition, % at 38.7 µM | 290,000 tested, 9.2% active | AID 2315; in the data active = inhibition mostly above about 28%, no sharp cut-off; inactive = mostly below about 43%; also: 0% is about no effect
An asterisk follows results filed as active; u = inconclusive; x = not tested or not shown; + = active, no number; [ ] = dose if it differs, or a comment. A selection: hits, their analogues and other compounds. The true share with any hit is near 22%. Unless noted, calls follow the shape of the dose curve; as a rule, active = well fitted inhibition curve with a large enough effect; inconclusive = small, poorly fitted or top-dose-only effect, or another doubt; inactive = no such curve, though single readings can be large or run the other way.

SMILES	Cycloheximide cs	Pf growth 48h	LmPK inhibitor	Pf growth 96h	Shiga inhibitor
O=C(Nc1ccc(Cl)cc1)NN1CC(=O)N(c2cccc(C(F)(F)F)c2)CC1=O	-4.6	-11.6%	9.5%	11.4%	18.7
CCC(=O)c1ccc2c(c1)OCCO2	13.5*	19.2%	-4.7%	15.8%	33.0
C[C@]12CC[C@H]3c4ccc(O)cc4CC[C@@H]3[C@H]1CC[C@@H]2OP(=O)(O)O	x	-12.0%	x	-7.4%	x
CC(=O)N1[C@H](Cc2ccccc2)C=C[C@]1(C)C(=O)NCc1ccccn1	-3.6	15.1%	5.9%	4.2%	-4.5
CC(=O)N1CCc2cc(S(=O)(=O)CCC(=O)N3CCN(c4cc(C)ccc4C)CC3)ccc21	-4.7	4.7%	10.6%	-1.5%	-14.9
O=C(Nc1ccccc1Br)c1cc(=O)c2ccccc2o1	22.9	121.0%	-0.7%	164.7%	99.4*
O=C(CSc1nc2ccccc2s1)Nc1cc(S(=O)(=O)N2CCOCC2)ccc1O	19.7*	15.6%	6.8%	u	17.3
O=C(Nc1ccc(-c2nc3ccccc3o2)cc1)C1CCCO1 (configuration not stated)	37.3*	113.1%	15.8µM*	x	73.4*
O=C(NN(C(=O)c1ccccc1)c1ccccc1)c1ccccc1	-2.5	u	10.6%	26.9%	-3.2
S=C(Nc1cccc(Cl)c1Cl)N1CCC2(CC1)OCCO2	3.6	13.6%	-0.4%	45.4%[1.15 µM]	7.8
Brc1ccc(NC2=Nc3ccccc3CC2)cc1	55.5*	10.2%	-0.9%	-40.7%	+
COc1ccc2cc(C(=O)N3CCc4ccccc43)[nH]c2c1	33.6*	158.6%	-0.1%	278.4%	99.8*
CCOC(=O)CSc1ccc(C(=O)N2CCC3(CC2)OCCO3)cc1[N+](=O)[O-]	-1.9	u	4.2%	7.38µM*	9.8
O=C(Cc1coc2cc3c(cc12)CCC3)NC1CCCCCCC1	12.4*	8.4%	-2.0%	29.1%	2.3
CN(CC(=O)Nc1ccccc1Cl)C(=O)COC(=O)c1nc(Cl)c(Cl)c(Cl)c1Cl	45.2*	-4.5%	-0.3%	0.0%	52.5*
O=C(NCc1ccc2c(c1)OCO2)c1cc(COc2c(F)cccc2F)on1	36.9*	17.6%	1.4%	u	41.9
Cc1cc(C)cc(C(=O)OCC(=O)Nc2ncccn2)c1	x	4.4%	x	24.8%	x
Cc1ccn2cc(-c3ccc(Br)cc3)nc2c1	38.3*	-39.3%	u	-27.2%	21.9*
O=C(O)c1nccnc1C(=O)Nc1ccccc1-c1ccccc1	10.5	-64.2%	-0.6%	-1.0%	2.9
CCOC(=O)N/N=C/c1ccccc1F	33.3*	104.5%	-24.0%	264.3%	82.7*
CCn1c2ccc(C)cc2c2nnc(SCCN3CCCCC3)nc21	-1.3	62.5%	-2.3%	-27.0%	-7.2
COc1ccc(C2=NN(C(=O)c3ccco3)C(c3ccco3)C2)cc1OC (configuration not stated)	13.9*	0.0%	-4.0%	75.8%	41.1*
CCCN1CCC(=O)N([C@H](CN=[N+]=[N-])CC(C)C)CC1	-0.5	u	8.3%	4.65µM*	-6.0
CC(C)c1ccc(NC2CCCN(C(=O)CN3CCCC3=O)C2)cc1 (configuration not stated)	9.4	-2.3%	-0.6%	42.3%	-1.6
Fc1ccc(-c2csc(Nc3ccccn3)n2)cc1	48.1*	240.7%	3.2%	2.1%	92.4*
SMILES	Cycloheximide cs	Pf growth 48h	LmPK inhibitor	Pf growth 96h	Shiga inhibitor
C#CCN1C(=O)S/C(=C\c2ccc(-c3ccc(C(=O)O)cc3C)o2)C1=O	38.8*	12.4%	-3.7%	98.6%	41.8*
Clc1ccc2c(c1)C(N1CCNCC1)=Nc1ccccc1O2	-1.5	u	-2.6%	u	-11.6
CCOC(=O)c1cc(C#N)c(SC(C)C(=O)NC2CCCCC2)nc1C (configuration not stated)	x	1.8%	x	40.5%	x
COc1cc(CNC(=O)CCCC/C=C\C(C)C)ccc1O	-7.5	x	2.4%	x	-14.1
Fc1ccccc1CSc1nnc(-c2cccs2)o1	44.3*	182.9%	-4.8%	x	88.4*
Clc1ccc2nc(-c3cccc(SC4CCCCC4)c3)c(NCc3ccccc3)n2c1	x	4.15µM*	x	3.7µM*	x
COc1ccc(/C=N/NC(=O)C2C3CCCCC32)cc1OC (configuration not stated)	12.9	-12.2%	3.2%	2.7%	6.4
CCOC(=O)N1N=C(c2ccc(C)cc2)CC1(O)C(F)(F)F (configuration not stated)	14.6*	116.2%	-5.5%	225.7%	36.5*
CCc1ccc(OC)c(S(=O)(=O)Nc2ccc(Cc3ccncc3)cc2)c1	-1.2	u	0.9%	21.5%	2.7
CC1CCN(c2ccc3nnc(CCC(=O)N4CCCCC4)n3n2)CC1	-2.6	-0.6%	2.6%	u	-3.2
CC(C)CNC(=O)CSc1nnc2ccccn12	-1.8	16.1%	-0.6%	-0.5%	14.4
Cc1ccc(Cn2c(N3CCCCCC3)nc3c2c(=O)[nH]c(=O)n3C)cc1	1.5	4.15µM*	0.3%	x	-11.4
CCOC(=O)CNC(=O)C(NC(=O)C1CCC(C)CC1)C(C)CC (configuration not stated)	-2.6	13.4%	-3.1%	12.3%	-6.8
Cc1ccc(NC2c3ncccc3C(=O)N2Cc2ccco2)c(C)c1 (configuration not stated)	1.3	u	3.0%	54.7%	-8.1
O=c1c2c(nc3cc(-c4cccc(Cl)c4)[nH]n13)CCC2	22.6	30.9%	-10.1%	u	52.3*
Cc1cc(/C([O-])=C(/C(=S)Nc2ccc(F)cc2)[n+]2ccccc2)c(C)n1-c1ccc(F)cc1	11.3	18.6%	-0.4%	u	11.9
CC(C)Cc1ccccc1O	-1.8	u	0.8%	-12.0%	-4.1
Cc1cc(Nc2ccc(F)cc2)n2nc(C)nc2n1	4.4	x	7.3%	u	14.2
CC1CCN(C(=O)COc2ccc(S(=O)(=O)N3CCOCC3)cc2)CC1	x	u	x	-10.9%	x
COc1ccc2c(Cl)c(-c3nnc4n3CCCCC4)sc2c1	24.8*	x	10.1%	-22.1%	33.7
COc1ccc(/C=N/Nc2nonc2N)c(OC)c1	14.1	60.1%	1.8%	19.6%	46.6
CCCCN1C(C(=O)Nc2ncccn2)=C(O)c2ccccc2S1(=O)=O	-1.1	10.1%	-5.3%	24.1%	-5.5
Cc1onc(-c2ccccc2)c1CNC(=O)Nc1cccc(Cl)c1	-1.0	-155.4%	1.0%	9.28µM*	-5.2
COCCn1c(SCC(=O)Nc2cc(C)nn2-c2ccccc2)nnc1-c1ccncc1	-1.5	12.3%	-2.8%	45.0%	-17.1

Assay outcomes (PubChem BioAssay)
